Reference: ChEMBL document CHEMBL3988442, “University of Dundee, Small-Polar-MMV Screening Library” (2021)
The campaign covered roughly 48,000 compounds. About 13,000 (27%) showed an effect of 50% or more. Some of the results follow.

system: Wolbachia pipientis; assay: Anti-Wolbachia Cell-Based Screen; type: functional; set-up: scale not given: in the data most compounds retested in dose-response had high values; conditions: 5 µM

In order of rising “Percent Effect” value:
1. Cc1ccsc1CNC(=O)Nc1ccn(CCN2CCOCC2)n1  -52.79%
2. O=C(Cc1ccccc1Cl)Nc1ccn(CCN2CCOCC2)n1  -48.65%
3. COCC(=O)N1CCC2(CC1)NC(=O)[C@H]1CN(C(=O)N(C)C)C[C@H]12  -27.95%
4. Cc1nccn1-c1cccc(C2CCCN(C3CCCCC3)C2)n1 (stereo not given)  -27.27%
5. c1ccc(-c2nnc([C@H]3CCN(C4CCOCC4)C3)o2)cc1  -19.45%
6. COCc1nn(C)c2c1CCN(Cc1cnn(C)c1)C2.O=C(O)C(F)(F)F  -18.26%
7. CCOC(=O)c1coc(N2CCN(Cc3ccc(C)cc3)C(=O)C2)n1  -18.23%
8. CN(CCc1ccncc1)C(=O)C1CSCN1C(=O)C1CCCC1 (stereo not given)  -15.81%
9. CCC1CN(C(=O)Cc2coc(-c3ccccc3)n2)CCO1 (stereo not given)  -15.78%
10. CO[C@@H]1CC[C@H]2[C@H]1OCCN2C(=O)c1ccc(C)o1  -15.27%
11. O=S(=O)(Cc1ccc(F)cc1)N1CCN(CC(O)C2CC2)CC1 (stereo not given)  -13.11%
12. CN(CCc1ccncc1)C(=O)C1CSCN1C(=O)C(C)(C)C (stereo not given)  -12.64%
13. Cn1ncnc1-c1ccnc(N2CCC(C(O)c3cccs3)CC2)n1 (stereo not given)  -11.63%
14. Cc1cc(CNC(=O)CCCN2CCCCC2)n(C)n1  -11.62%
15. COc1cccc(CNC(=O)N2CCN(Cc3cc(C)on3)CC2)c1  -11.4%
16. CN1CCOC(CNC(=O)Cc2ccccc2F)C1 (stereo not given)  -10.58%
17. COCCc1nc(CSc2ccncc2)n(C)n1  -10.21%
18. COCC(=O)N[C@H](C)c1c(-c2ccc(OC)cc2)noc1C(=O)O  -10.1%
19. CC(C)(C)OC(=O)N1CSC[C@@H]1C(=O)NCc1ccncc1  -9.296%
20. Cc1ccc(CN2C[C@H]3CN(C(=O)c4ccno4)CCN3C2=O)cc1  -7.285%
21. CN(C)C(C(=O)N1CCN(CC(F)(F)F)CC1)c1ccccc1F (stereo not given)  -7.118%
22. CC(=O)Nc1ccc(-c2cn(CCn3c(C)cc(C)nc3=O)nn2)cc1  -7%
23. COc1ccc(CN2CCN(c3nccnc3OC)CC2=O)cc1  -6.7%
24. CCc1cnc(N2C[C@H]3CN(Cc4ccc(OC)cc4)C(=O)[C@H]3C2)nc1  -6.562%
25. CC(C)(O)CCc1ccc(C(=O)N2CCN(CC3CCCC3)CC2)cc1  -6.284%
26. COC(=O)CCNC(=O)c1ccoc1CN1c2ccccc2CC1C (stereo not given)  -5.639%
27. Cc1csc(CNC(=O)Nc2cc(C(F)(F)F)c[nH]c2=O)n1  -4.751%
28. Cc1cnn(Cc2cc(F)ccc2F)c1NC(=O)C1CCOCC1  -4.081%
29. CNC(=O)C1(N2CCC[C@H]2C(=O)NC2CCOCC2)CCOCC1.Cl  -3.696%
30. Cl.Cl.OC(CN1CCN(Cc2cc(F)cc(F)c2)CC1)C1CC1 (stereo not given)  -3.47%
31. CN1CCOC(CNCc2coc(-c3ccccc3)n2)C1 (stereo not given)  -3.46%
32. Nc1nnc(CCNc2ncnc3c2CCN(C(=O)C2CC2)C3)s1  -2.758%
33. CCCN(CCO)C(=O)C1CCC(=O)N(Cc2ccc(Cl)cc2)C1 (stereo not given)  -2.566%
34. COc1ccc(NC(=O)Cn2nc(C)c(C)cc2=O)cc1  -2.265%
35. COc1ccc(CN2C[C@H]3CN(C(=O)c4ccno4)CCN3C2=O)cc1  -1.817%
36. CN1CCOC(CNCc2nc(-c3ccoc3)no2)C1 (stereo not given)  -1.201%
37. Cc1cccc(O[C@H]2COCCN(C3CCOCC3)C2)n1  -0.8542%
38. Cc1nc(-c2ccc(Cl)s2)sc1C(=O)NCCS(N)(=O)=O  -0.7868%
39. CCc1ccccc1OCCN(C)C(=O)CN1CCCC1  -0.4334%
40. CN(C)CC1CN(Cc2coc(-c3ccccc3Cl)n2)CCO1 (stereo not given)  -0.3444%
41. Cn1cnnc1CC1CCN(Cc2c(Cl)cncc2Cl)CC1  -0.137%
42. CC(=O)N1CCN(c2cc(-c3ccccc3)nc3c(C)c(C)nn23)CC1  -0.0371%
43. CC(C)N(CCO)C(=O)C1CCC(=O)N(Cc2ccc(Cl)cc2)C1 (stereo not given)  0.7255%
44. Cc1cnc(NCC(C)(C)N2CCCCC2)nc1  1.17%
45. CNC(=O)NC(=O)CNc1cc(C(=O)OC)cc(C(F)(F)F)c1  1.326%
46. Cc1nn2c(NCC(N)=O)cc(-c3ccccc3)nc2c1C  1.327%
47. CC(C)(C)OC(=O)N1CCCc2ccc(NCc3ncc[nH]3)cc21  1.363%
48. O=c1cc2c(nn1CN1CCOCC1)CCC2  1.556%
49. CCS(=O)(=O)c1ncc(CN2CCCC2)n1CCc1ccccc1  1.853%
50. COc1ccc2c(c1)C1(CCN(Cc3cnn(C)c3)CC1)N(C)CC2.O=C(O)C(F)(F)F  2.583%
51. Cl.Cl.O=C(CN1CCN(CC(O)C2CC2)CC1)NCc1ccc(F)cc1 (stereo not given)  3.1%
52. Cc1nsc(NC(=O)N2CCN(Cc3ccc(F)cc3)C(=O)C2)n1  3.543%
53. COc1cccc(CN2CCc3nc(C(=O)NCC(C)C)sc3CC2)c1.O=C(O)C(F)(F)F  3.655%
54. COc1ccc(S(=O)(=O)Cc2cc(C)on2)cc1  3.84%
55. CCOc1cc(C)nc(N2CCN(C(=O)c3cc(Cl)c[nH]3)CC2)n1  4.417%
56. COc1ccc(CNC(=O)N2CCN(C)[C@@H]3CS(=O)(=O)C[C@@H]32)cc1  5.272%
57. CCC(C)(CC(=O)OC)NC(=O)c1ccc(C(C)=O)cc1 (stereo not given)  5.798%
58. Cc1nccn1-c1cccc(C2CCCN(C(=O)c3cc[nH]n3)C2)n1 (stereo not given)  5.97%
59. CN(CC(F)(F)F)C(=O)C1CSCN1C(=O)OC(C)(C)C (stereo not given)  6.249%
60. O=C1CC(C(=O)O)C2(CCN(C(=O)NCc3ccc(Cl)cc3)CC2)N1 (stereo not given)  6.317%
61. CC(OCC1CC1)C(=O)N1CCCN(Cc2cnn(C)c2)CC1 (stereo not given)  6.432%
62. COc1ccc(Cn2nc(C(N)=O)ccc2=O)c(Cl)c1  8.088%
63. Fc1cccc(N2CCc3ncnc(C4CC4)c3CC2)c1  8.314%
64. O=c1ccc2c(n1Cc1ccncc1)CCN(C1CCOC1)CC2 (stereo not given)  8.67%
65. CC(C)NC(=O)NC[C@H]1OC[C@@H](NCc2ccc(S(C)(=O)=O)cc2)[C@@H]1O  9.83%
66. Cc1ccc(C(=O)Nc2ccn(CCC(N)=O)n2)cc1  10.52%
67. Cc1ccnc(NC(=O)c2cc(C)oc2C)c1  11.88%
68. CCN(CC)S(=O)(=O)c1ccc(CNC(=O)c2cc(C)on2)cc1  15.58%
69. O=C(CCn1cncn1)N1CCCC(CO)(CCCc2ccccc2)C1 (stereo not given)  16.2%
70. O=C(NC1CC1)N1CCc2ccc(=O)n(Cc3ccncc3)c2CC1  23.4%
71. Fc1ccccc1-c1cccc(C2CCCN(C3CCOCC3)C2)n1 (stereo not given)  71.52%
72. CN1CCOC(CNCc2coc(-c3ccc(Cl)cc3)n2)C1 (stereo not given)  81.44%
73. CC(C)COC(=O)N1CC(=O)N(Cc2ccc(Cl)cc2)CC(O)C1 (stereo not given)  87.43%
74. Cc1cc(C(=O)Nc2ccn(CCCN3CCCC3)n2)no1  96.67%
75. CCc1nccn1-c1cccc(C2CCCN(C3CCCCC3)C2)n1 (stereo not given)  96.78%
76. Cc1nccn1-c1cccc(C2CCCN(C3CCCC3)C2)n1 (stereo not given)  98.22%
77. Cc1ccc(-c2nc(CNCC3CN(C)CCO3)co2)c(C)c1 (stereo not given)  99.3%
78. COc1ccc(CNC(=O)N2CCN(CC(O)C3CC3)CC2)cc1.Cl (stereo not given)  99.74%
79. Cc1cc(C(=O)Nc2ccn(CCCN3CCCC3)n2)c(C)o1  100.8%
80. CN(C)CCn1c2c(ccc1=O)CCN(Cc1ccncc1)CC2  102%
81. CO[C@@H]1CC[C@H]2[C@H]1OCCN2C(=O)COc1ccc(C)cc1  102.2%
82. Cc1ccc(CN2CC(O)CN(C(=O)OCC(C)C)CC2=O)cc1 (stereo not given)  102.7%
83. CN(Cc1ccncc1)C(=O)[C@H]1CSCN1C(=O)OC(C)(C)C  103.4%
84. CO[C@H]1CC[C@H]2[C@H]1OCCN2C(=O)CCOc1ccccc1  104.1%
85. Cn1cc(CN2CCc3ccc(=O)n(Cc4ccncc4)c3CC2)cn1.O=C(O)C(F)(F)F.O=C(O)C(F)(F)F  104.6%
86. CN1CCOC(CNCc2coc(-c3ccccc3Cl)n2)C1 (stereo not given)  105.3%
87. CN1CCOC(CNC(=O)Cc2coc(-c3ccccc3)n2)C1 (stereo not given)  107.6%
88. Cc1ccc(-c2nc(CNCC3CN(C)CCO3)co2)cc1 (stereo not given)  108.3%
89. CN(CCc1ccncc1)C(=O)C1CSCN1C(=O)CC(C)(C)C (stereo not given)  109.1%
90. COc1ccc(-c2cc3nn(CC(=O)NC(C)C)c(=O)n3c(C)n2)cc1  109.7%
91. COc1ccc(-c2cc3nn(CC(N)=O)c(=O)n3c(C)n2)cc1  110.8%
92. Cl.O=C(NCc1ccc(F)cc1)N1CCN(CC(O)C2CC2)CC1 (stereo not given)  111%
93. Cn1cc(CN2CCc3ccc(=O)n(CC4CC4)c3CC2)cn1  115.2%
94. Cl.O=C(NCc1ccc(Cl)cc1)N1CCN(CC(O)C2CC2)CC1 (stereo not given)  116%
95. Cc1nc(-c2ccccc2)cc2nn(CC(N)=O)c(=O)n12  117.5%
96. CCn1ccc(NC(=O)c2cc(C)on2)n1  120%
97. CN(C)C(=O)Cn1c2c(ccc1=O)CCN(Cc1cnn(C)c1)CC2.O=C(O)C(F)(F)F  120.2%
98. CN(C)CCn1c2c(ccc1=O)CCN(Cc1cnn(C)c1)CC2.O=C(O)C(F)(F)F.O=C(O)C(F)(F)F  120.7%
99. COc1ccc(CN2CC(O)CN(C(=O)OCC(C)C)CC2=O)cc1 (stereo not given)  126.2%
100. COc1ccc(CN2CC(O)CN(C(=O)CC(C)C)CC2=O)cc1 (stereo not given)  135.2%
